Values joined by “and” are separate entries in the source; they are usually repeats but may differ in a detail not shown here. Equal values may be shown once. Inconclusive results are not listed. Active and inactive are the calls of the source. How the source made its calls, unless noted: active means hit-call score of the fitted dose curve at least 0.9, where 1 is the maximum; inactive means score below 0.9.
molecular target: X-box-binding protein 1 (Homo sapiens) (UniProt P17861); experiment: ATG_Xbp1_CIS: Attagene CIS-FACTORIAL HepG2 Assay for human X-box Binding Protein 1 (XBP1) (AID 2282972); settings: HepG2 XBP1 cis-element reporter, Attagene multiplex; actives raise or lower the signal
Sequence (P17861 whole entry, looked up): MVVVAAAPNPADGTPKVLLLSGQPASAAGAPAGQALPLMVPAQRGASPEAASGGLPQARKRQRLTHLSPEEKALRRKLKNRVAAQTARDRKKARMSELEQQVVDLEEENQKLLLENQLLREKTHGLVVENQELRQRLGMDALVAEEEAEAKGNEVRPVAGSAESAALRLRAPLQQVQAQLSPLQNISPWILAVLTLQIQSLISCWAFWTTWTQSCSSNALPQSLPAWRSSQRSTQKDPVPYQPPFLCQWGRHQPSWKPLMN
Procedure, shortened: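 HepG2 cells transiently transfected with multiple cis-element reporter units report endogenous TF activity; 24 h exposure, then reporter mRNA measured by RT-PCR, 6-FAM labelling, HpaI digestion and capillary electrophoresis. Bidirectional fitting versus DMSO.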

Row | SMILES | outcome | AC50
1 | O=C(O)C(F)(OC(F)(F)C(F)(OC(F)(F)C(F)(OC(F)(F)C(F)(F)C(F)(F)F)C(F)(F)F)C(F)(F)F)C(F)(F)F (stereo unspecified) | inactive | –
2 | O=C(O)C(F)(F)C(F)(F)C(F)(F)C(F)(F)C(F)(F)C(F)(F)C(F)(F)C(F)(F)Cl | – | 58.7 µM (active) and 50 µM (active)
3 | c1ccc(-c2ccccc2-c2ccccc2)cc1 | inactive | –
4 | CNC(=S)NC | inactive | –
5 | OCCCC(F)(F)C(F)(F)C(F)(F)C(F)(F)C(F)(F)C(F)(F)C(F)(F)F | – | 72.5 µM (active) and 97.8 µM (active)
6 | CCN(CC)c1ccc2c(C)cc(=O)oc2c1 | inactive | –
7 | O=C(O)C(F)(F)C(F)(F)C(F)(F)C(F)(F)C(F)(F)C(F)(F)C(F)(F)C(F)(F)C(F)(F)C(F)(F)C(F)(F)C(F)(F)C(F)(F)F | inactive | –
8 | FC(F)(F)C(F)(F)C(F)(F)C(F)(F)CCI | inactive | –
9 | Cc1ccc(S(=O)(=O)NCl)cc1 | inactive | –
10 | C=CC(=O)OCC(F)(F)C(F)(F)C(F)(F)C(F)(F)C(F)(F)C(F)(F)C(F)(F)F | inactive | –
11 | C#C[C@]1(O)CC[C@H]2[C@@H]3CCc4cc(OC)ccc4[C@H]3CC[C@@]21C | inactive | –
12 | O=C(O)C(F)(F)C(F)(F)OC(F)(F)F | inactive | –
13 | CCCCCCCCCCCCCCCC[N+](C)(C)Cc1ccccc1 | inactive | –
14 | CCO[Si](CCC(F)(F)C(F)(F)C(F)(F)C(F)(F)C(F)(F)C(F)(F)F)(OCC)OCC | inactive | –
15 | c1ccc(B(c2ccccc2)c2ccccc2)cc1 | – | 31.7 µM (active)
16 | C=C(C)C(=O)OCCC(F)(F)C(F)(F)C(F)(F)C(F)(F)C(F)(C(F)(F)F)C(F)(F)F | inactive | –
17 | COC(=O)C1CCC(C(=O)OC)CC1 (stereo unspecified) | inactive | –

Row | SMILES | outcome | AC50
18 | CC(C)OC(=O)c1ccccc1C(=O)OC(C)C | inactive | –
19 | CCCCCCC(C)OC(=O)CCCCC(=O)OC(C)CCCCCC (stereo unspecified) | inactive | –
20 | C=CC(F)(F)C(F)(F)C(F)(F)C(F)(F)C(F)(F)C(F)(F)C(F)(F)C(F)(F)F | inactive | –
21 | C(=C(c1ccccc1)c1ccccc1)c1ccccc1 | inactive | –
22 | O=C(O)C(F)(F)C(F)(F)C(F)(F)F | inactive | –
23 | OC[C@@H](O)[C@@H](O)[C@H](O)[C@@H](O)CO | inactive | –
24 | O=C(OCCOCCOCCOC(=O)c1ccccc1)c1ccccc1 | inactive | –
25 | OCC(F)(F)C(F)(F)C(F)(F)F | inactive | –
26 | O=C(CC(=O)C(F)(F)C(F)(F)F)C(F)(F)F | inactive | –
27 | Oc1ccc(Nc2ccccc2)cc1 | inactive | –
28 | COC(=O)CCC(F)(F)C(F)(F)C(F)(F)C(F)(F)F | inactive | –
29 | CCCCCCCOC(=O)c1ccccc1C(=O)OCCCCCCC | inactive | –
30 | OCC(F)(F)C(F)(F)C(F)(F)C(F)(F)C(F)(F)C(F)F | inactive | –
31 | FC(F)(F)C(F)(F)C(F)(F)C(F)(F)C(F)(F)C(F)(F)CC1CO1 (stereo unspecified) | inactive | –
32 | CC/C=C\CCOC(=O)c1ccccc1 | inactive | –
33 | CS(C)(=O)=O | inactive | –
34 | C=CC(F)(F)C(F)(F)C(F)(F)C(F)(F)C(F)(F)C(F)(F)C(F)(F)C(F)(F)C=C | inactive | –

tested on: not listed separately; experiment: ATG_M_19_TRANS: Attagene TRANS-FACTORIAL HepG2 Assay for M19 Transcription Factor (Internal Marker) (AID 2282974; active means hit-call score of the fitted dose curve at least 0.9, where 1 is the maximum); settings: HepG2 Attagene TRANS-FACTORIAL M19 internal marker reporter
Procedure, shortened: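 Gain-of-signal in reporter mRNA, relative to DMSO, was scored from capillary electrophoresis fluorescence. HepG2 cells carried transiently transfected multiple reporter transcription units and were incubated with test chemicals for 24 h.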

Row | SMILES | outcome
35 | O=C(O)C(F)(OC(F)(F)C(F)(OC(F)(F)C(F)(OC(F)(F)C(F)(F)C(F)(F)F)C(F)(F)F)C(F)(F)F)C(F)(F)F (stereo unspecified) | inactive
36 | O=C(O)C(F)(F)C(F)(F)C(F)(F)C(F)(F)C(F)(F)C(F)(F)C(F)(F)C(F)(F)Cl | inactive
37 | c1ccc(-c2ccccc2-c2ccccc2)cc1 | inactive
38 | CNC(=S)NC | inactive
39 | CCN(CC)c1ccc2c(C)cc(=O)oc2c1 | inactive
40 | FC(F)(F)C(F)(F)C(F)(F)C(F)(F)CCI | inactive
41 | C=CC(=O)OCC(F)(F)C(F)(F)C(F)(F)C(F)(F)C(F)(F)C(F)(F)C(F)(F)F | inactive
42 | c1ccc(B(c2ccccc2)c2ccccc2)cc1 | inactive
43 | C=C(C)C(=O)OCCC(F)(F)C(F)(F)C(F)(F)C(F)(F)C(F)(C(F)(F)F)C(F)(F)F | inactive
44 | COC(=O)C1CCC(C(=O)OC)CC1 (stereo unspecified) | inactive
45 | C=CC(F)(F)C(F)(F)C(F)(F)C(F)(F)C(F)(F)C(F)(F)C(F)(F)C(F)(F)F | inactive
46 | C(=C(c1ccccc1)c1ccccc1)c1ccccc1 | inactive
47 | O=C(O)C(F)(F)C(F)(F)C(F)(F)F | inactive
48 | OC[C@@H](O)[C@@H](O)[C@H](O)[C@@H](O)CO | inactive
49 | O=C(OCCOCCOCCOC(=O)c1ccccc1)c1ccccc1 | inactive
50 | OCC(F)(F)C(F)(F)C(F)(F)F | inactive
51 | O=C(CC(=O)C(F)(F)C(F)(F)F)C(F)(F)F | inactive
52 | COC(=O)CCC(F)(F)C(F)(F)C(F)(F)C(F)(F)F | inactive
53 | OCC(F)(F)C(F)(F)C(F)(F)C(F)(F)C(F)(F)C(F)F | inactive
54 | FC(F)(F)C(F)(F)C(F)(F)C(F)(F)C(F)(F)C(F)(F)CC1CO1 (stereo unspecified) | inactive
55 | CC/C=C\CCOC(=O)c1ccccc1 | inactive
56 | C=CC(F)(F)C(F)(F)C(F)(F)C(F)(F)C(F)(F)C(F)(F)C(F)(F)C(F)(F)C=C | inactive

Reference: PubChem BioAssay (EPA / NIEHS)
